Results taken from PubChem BioAssay (NCI).
This is part of a sample that, as a whole, favours compounds with a hit. Of some 83,000 tested, about 20% had one in any assay.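 96-well plates, one dose, 48 hours. Percent growth reported; active if below 10.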 A number with no mark means an inactive call. Active and inactive are the calls of the source.

Experiments:
Assay in all cases: NCI-60 one-dose screen, 48 h (100 = growth as untreated, 0 = no growth, -100 = all killed)
Conditions in all cases: 10 µM
SK-MEL-2 melanoma = test system: SK-MEL-2 melanoma
SN12C renal = test system: SN12C renal
UO-31 renal = test system: UO-31 renal
TK-10 renal = test system: TK-10 renal
ACHN renal = test system: ACHN renal
CAKI-1 renal = test system: CAKI-1 renal
A498 renal = test system: A498 renal
CCRF-CEM leukemia = test system: CCRF-CEM leukemia
MOLT-4 leukemia = test system: MOLT-4 leukemia
SR leukemia = test system: SR leukemia
RPMI-8226 leukemia = test system: RPMI-8226 leukemia
OVCAR-8 ovarian = test system: OVCAR-8 ovarian
OVCAR-5 ovarian = test system: OVCAR-5 ovarian
OVCAR-4 ovarian = test system: OVCAR-4 ovarian
SK-OV-3 ovarian = test system: SK-OV-3 ovarian
IGROV1 ovarian = test system: IGROV1 ovarian
OVCAR-3 ovarian = test system: OVCAR-3 ovarian
HS 578T breast = test system: HS 578T breast
NCI/ADR-RES ovarian = test system: NCI/ADR-RES ovarian

Structure (SMILES)	growth (SK-MEL-2 melanoma)	growth (SN12C renal)	growth (UO-31 renal)	growth (TK-10 renal)	growth (ACHN renal)	growth (CAKI-1 renal) [%]	growth (A498 renal)	growth (CCRF-CEM leukemia)	growth (MOLT-4 leukemia)	growth (SR leukemia)	growth (RPMI-8226 leukemia)	growth (OVCAR-8 ovarian)	growth (OVCAR-5 ovarian)	growth (OVCAR-4 ovarian) [%]	growth (SK-OV-3 ovarian) [%]	growth (IGROV1 ovarian) [%]	growth (OVCAR-3 ovarian)	growth (HS 578T breast)	growth (NCI/ADR-RES ovarian)
Brc1ccc(-c2cn3ccnc3c(-c3ccc(Br)cc3)n2)cc1	30.8%	53.7%	41.6%	84.2%	54.6%	39.6	35.9%	44.8%	30.4%	13.4%	58.3%	51.6%	82.4%	62.2	55.2	55.8	31.9%	61.1%	19.7%
CCCN(CCC)CCCNC(=O)c1cc2c(-c3ccc(OC)c(OC)c3)nn(C)c2s1	-31.3% (active)	20.8%	6.68% (active)	55.8%	25%	28.5	-0.28% (active)	-15.9% (active)	-8.08% (active)	4.41% (active)	-10.5% (active)	4.29% (active)	69.5%	22.1	24	35.5	-10.1% (active)	11.5%	-8.48% (active)
O=C(Cn1ccc(=O)[nH]c1=O)c1ccc([N+](=O)[O-])o1	101%	108%	109%	63.3%	110%	105	115%	83%	106%	73.9%	65.5%	103%	114%	97.9	112	123	96.9%	116%	107%
Cc1ccc(-c2cc(C(=O)Nc3ccc(S(=O)(=O)N4CCCCC4)cc3)[nH]n2)c(O)c1	80%	53.3%	56.2%	61.6%	66.5%	67.3	63.3%	45.5%	38.7%	14.9%	43.3%	58.7%	73.8%	38.5	94.1	68.8	55.3%	79.4%	59.9%
COc1cc(OC)cc(-c2ccc(-c3ccc(C(=N)N)cn3)o2)c1	-76.8% (active)	-50.5% (active)	-33.9% (active)	0.358% (active)	1.34% (active)	16.1	44.1%	-25.6% (active)	-41.9% (active)	0.771% (active)	-50% (active)	9.75% (active)	-0.187% (active)	23.1	31.2	27	19.4%	-11.6% (active)	74.5%
CCOC(=O)[C@@H]1[C@H](c2ccccc2)[C@H]([N+](=O)[O-])[C@H](c2cn(-c3ccccc3)nc2C)N1Cc1ccccc1	85.5%	88.8%	71.7%	106%	73.9%	69	97.6%	59.8%	51.7%	46.9%	50%	71.4%	106%	77.5	84.3	99.9	82.8%	90.5%	71.6%
COc1ccc(-c2nc(-c3nc4ccc(OC)cc4[nH]3)c3ccccn23)cc1	71.3%	71.4%	25.5%	79.3%	64.2%	64	55.5%	33.8%	45.5%	32.4%	3.21% (active)	30.8%	89.7%	50.5	92.3	57.2	81.8%	80%	50.9%
COc1cccc(C2(C)Nc3ccccc3-c3nc4ccccc4n32)c1 (configuration not stated)	105%	100%	94.2%	106%	102%	99.8	95.6%	99.1%	84.5%	87.7%	96.4%	105%	109%	112	104	101	112%	112%	97%
